Compound activity (PubChem)
PLK1 PBD block: inhibitors of human PLK1 polo-box domain binding. Plk1 PBD binding of FITC phosphopeptide, fluorescence polarization. P53350. 360,000 tested, 2.8% active. Potency, µM, without a hit: max response, negative = inhibition, usual class: inhibitors; also: series mostly up to about 57 µM; nearly all actives have a fitted effect of over 65% in size
Target sequence (P53350 whole entry, looked up, the tested form may be a part): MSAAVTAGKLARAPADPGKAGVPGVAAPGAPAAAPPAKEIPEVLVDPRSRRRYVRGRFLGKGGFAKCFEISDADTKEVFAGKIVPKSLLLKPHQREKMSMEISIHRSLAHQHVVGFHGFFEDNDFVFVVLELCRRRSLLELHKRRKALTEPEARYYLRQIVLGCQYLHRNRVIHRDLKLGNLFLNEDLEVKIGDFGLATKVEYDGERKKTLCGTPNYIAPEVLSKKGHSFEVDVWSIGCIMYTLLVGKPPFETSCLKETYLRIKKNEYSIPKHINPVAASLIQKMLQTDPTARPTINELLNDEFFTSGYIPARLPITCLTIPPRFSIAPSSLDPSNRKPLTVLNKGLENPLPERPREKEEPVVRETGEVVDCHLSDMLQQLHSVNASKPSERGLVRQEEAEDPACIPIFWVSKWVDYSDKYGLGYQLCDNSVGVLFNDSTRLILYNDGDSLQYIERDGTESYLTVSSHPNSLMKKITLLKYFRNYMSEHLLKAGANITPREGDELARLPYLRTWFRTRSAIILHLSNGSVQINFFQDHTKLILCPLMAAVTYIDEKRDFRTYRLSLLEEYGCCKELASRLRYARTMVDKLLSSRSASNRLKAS
TDP1 cell CPT: growth inhibition of DT40 Tdp1-/-;hTDP1 cells with camptothecin (screen for TDP1 inhibitors); chicken DT40 Tdp1-/-;hTDP1 cells + 20 nM CPT, ATP luminescence, 48 h; AID 686979; 420,000 tested, 12% active; Potency, µM (top dose mostly 46.2 µM), for the others: top-dose activity change, negative = growth inhibition, most hits filed as inhibitors; also: nearly all actives have a fitted effect of over 55% in size
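Chicken DT40 Tdp1-/- cells stably complemented with human TDP1 were seeded at 400 cells/well in medium containing 20 nM camptothecin, exposed to pin-transferred compounds, and grown at 37 °C for at least 48 hr. Viability was read as ATP luminescence.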
VDR inh: blocks the human vitamin D receptor; P11473; VDR-SRC2-3 peptide fluorescence polarization, 2 h; Potency, µM, for the others: max response, negative = inhibition, most hits filed as inhibitors; 400,000 tested, 0.93% active; AID 504847
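Two reagent solutions held at 4 deg C in the dark were dispensed, compounds pinned at 23 nl, and the mixture incubated 2 h at room temperature. Read-out: fluorescence polarization of VDR–SRC2-3 peptide binding.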
TDP1 cell noCPT: qHTS for Inhibitors of human tyrosyl-DNA phosphodiesterase 1 (TDP1): qHTS in cells in absence of CPT; DT40 Tdp1-/- hTDP1 cells, no CPT, ATP luminescence, 48 h; Potency, µM (doses to about 46.2 µM), inactives show top-dose activity change, negative = growth inhibition, usual class: inhibitors; 420,000 tested, 15% active; also: nearly all actives have a fitted effect of over 55% in size
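Chicken DT40 Tdp1-/- cells stably complemented with human TDP1 were seeded at 400 cells/well with DMSO in place of 20 nM camptothecin. After compound pinning, cells grew at least 48 hr at 37 °C; viability read by CellTiter-Glo luminescence.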
TDP1 inh: inhibitors of human tyrosyl-DNA phosphodiesterase TDP1. Q9NUW8. recombinant TDP1, AlphaScreen DNA substrate cleavage. Potency, µM (titrated, usually from 130 µM), for the others: at the highest dose activity change, negative = inhibition, most hits filed as inhibitors. 350,000 tested, 0.28% active; also: nearly all actives have a fitted effect of over 40% in size
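Signal: AlphaScreen proximity between streptavidin donor and anti-FITC acceptor beads on intact substrate. Reaction: Tdp1 1 nM, substrate 15 nM final, 5 min RT after 15 min compound preincubation.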
GCN5L2 inh: GCN5L2 (KAT2A) acetyltransferase inhibition | Q92830 | GCN5L2 HAT assay, ThioGlo1 CoA-SH fluorescence | Potency, µM (doses to about 58.9 µM), without a hit: at the highest dose activity change, negative = inhibition, most hits filed as inhibitors | 390,000 tested, 0.21% active | AID 504327
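qHTS, 1536-well. 20nM enzyme, pH 7.5 HEPES/EDTA/Tween-20 buffer; 15 min compound preinc., RT. Start: 75uM H3(1-25), 70uM AcCoA, 50uM ThioGlo1. Read Ex340/Em540 at t=0 (autofluorescence flag) and t=20 min.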
Active calls of the source: *; u = inconclusive; x = not tested or not shown; [ ] = remark or other dose. The list is not random: actives were taken first. Their share in the collection is about 18%. Calls follow the shape of the dose curve; as a rule, active = well fitted curve in the direction sought with a large enough effect; inconclusive = small, poorly fitted or top-dose-only effect, or another doubt; inactive = no such curve, though single readings can be large; an effect the other way counts as inactive or inconclusive. % is scaled to controls: 0 for no effect and ±100 for the full control effect; potency is read from the fitted curve at half-maximal effect.

SMILES	PLK1 PBD block	TDP1 cell CPT	VDR inh	TDP1 cell noCPT	TDP1 inh	GCN5L2 inh
Brc1ccc2nc(N3CCN(c4ccccc4)CC3)sc2c1	-1%	3%	-1%	-4%	5%	-1%
COCCCNS(=O)(=O)c1ccc(N2CCCCS2(=O)=O)cc1	x	u	14%	u	-1%	-5%
O=C(CCCOc1ccccc1)Nc1ccc(Cl)cn1	-6%	-5%	-15%	-11%	-1%	0%
OC(c1ccc(Cl)c(F)c1)c1ncc(-c2ccccc2F)[nH]1 (stereo unspecified)	2%	16µM*	x	u	x	x
O=C(c1ccco1)N1CCN(C(c2cccs2)c2nnnn2C2CCCC2)CC1 (stereo unspecified)	-11%	-10%	-11%	u	1%	-26%
COc1ccc(CN2CCC(n3cc(C(=O)N4CCCCC4)nn3)CC2)c(OC)c1	x	2%[9.04 µM]	x	-23%	x	x
CSCC[C@H](NS(=O)(=O)c1ccc(C(C)=O)cc1)c1nnc2ccccn12	-17%	3%	15%	7%	40µM*	-1%
CC(C)Cn1c(=O)c(C(=O)Nc2ccncc2)c(O)c2ccccc21	-20%	2.9µM*	-1%	4.1µM*	x	x
COC(=O)C1CN(S(=O)(=O)c2cc(OC)ccc2OC)CCS1 (stereo unspecified)	-21%	-23%	0%	-6%	3%	-4%
CC[C@@H]1CC=C[C@H]2[C@H]1C(=O)N(Cc1ccccc1)[C@H]2c1ccc(C(F)(F)F)cc1	-23%	15µM*	-10%	u	-1%	2%
Cc1c(N)cc[n+](CC(=O)c2ccccc2)c1C	-7%	21µM*	-8%	21µM*	0%	-3%
CC(C)(C)C1CCC2(CC1)C(C#N)=C(SCC(=O)Nc1ccccc1)NC(=O)C2C#N (stereo unspecified)	-28%	16µM*	4%	u	1%	-9%
C[C@@H]1CCCCO[C@H](CN(C)Cc2ccc(C(=O)O)cc2)[C@@H](C)CN([C@H](C)CO)C(=O)c2cc(N(C)C)ccc2O1	u	-17%	x	-8%	x	x
O=C(NCCc1ccccc1)C1CCC(Cn2c(=O)c3ccccc3n(Cc3cccc(F)c3)c2=O)CC1 (stereo unspecified)	-6%	u	-15%	u	3%	1%
COc1ccc(-n2c(=O)c3ccccc3n(Cc3ccc(F)cc3Cl)c2=O)cc1OC	x	-5%	-6%	-1%	5%	-2%
O=C(C[n+]1cc(-c2ccc(Cl)cc2)n2c1CCC2)N1c2ccccc2Sc2ccccc21	-2%	9.2µM*	1%	13µM*	-1%	-2%
COc1cc(NC(=O)c2cccc(C)c2)c(OC)cc1NC(=O)CN1CCCCC1	-11%	u	-1%	16µM*	5%	0%
Cc1cccc(C)c1N1CCN(C(c2cc3ccccc3o2)c2nnnn2C(C)(C)C)CC1 (stereo unspecified)	-1%	15µM*	x	u	x	x
COc1cccc(CNC(=O)CCc2c(C)nn(-c3ccc(N4CCOCC4)nn3)c2C)c1	x	-23%	19%	-19%	7%	-1%
COc1ccc(-c2nsc(SCC(=O)NCC3CCCO3)n2)cc1 (stereo unspecified)	-11%	u	1%	-26%	8%	-22%
O=S(=O)(c1ccccc1)c1nnn2c1nc(NCc1cccs1)c1sccc12	x	-30%	9%	-18%	3%	-7%
CC1=CC2=NC(=O)CC(C)(C(=O)N(CC(=O)NC3CCCC3)c3cc(C)cc(C)c3)N2C=C1 (stereo unspecified)	27µM*	13µM*	u	21µM*	0%	1%
COc1ccccc1N1CCN(C(=O)c2oc3cc(C)cc(C)c3c2C)CC1	1%	u	2%	26µM*	7%[56.1 µM]	-8%
Cc1cc(C)c(NC(=O)c2cc(CN3CCOCC3)on2)c(C)c1	x	-2%	10%	0%	1%	3%
Cc1cccn2c(=O)c(C=O)c(N3CCN(c4ccc(F)cc4)CC3)nc12	-9%	u	15%	u	2%	-5%
SMILES	PLK1 PBD block	TDP1 cell CPT	VDR inh	TDP1 cell noCPT	TDP1 inh	GCN5L2 inh
COc1cc(C=NNc2ccccc2)ccc1OC(=O)c1ccccc1	-5%	u	x	18µM*	x	x
Cc1ccccc1C(=O)Nc1ccc(S(=O)(=O)N2CCOCC2)cc1	6%	-6%	-4%	2%	x	-2%
CSc1nnc(Cn2c(=O)sc3ccccc32)n1-c1ccccc1C	19µM*	u	50µM*	18µM*	x	x
COc1cccc(N2CCN(CC(=O)Nc3ccccc3C(=O)NCc3ccccc3)CC2)c1	-1%	u	0%	16µM*	5%	-11%
O=C(OCCN(C1=NS(=O)(=O)c2ccccc21)c1ccccc1Cl)c1ccc(Cl)cc1	-1%	18µM*	12%	u	0%	-2%
CCCOc1ccc(-c2cccc(NS(=O)(=O)c3cccs3)c2)nn1	x	u	9%	u	1%	0%
Cc1ccc(-c2oc3ccccc3c(=O)c2O)cc1	-6%	26µM*	0%	16µM*	-2%	-10%
O=C(N/N=C1\CCCc2ccccc21)c1cccc([N+](=O)[O-])c1	-2%	1%	-2%	-13%	3%	32µM*
CCN1CCN(C(=O)c2ccccc2N(Cc2ccccc2)S(=O)(=O)c2ccc(OC)cc2)CC1	-3%	u	14%	u	0%	2%
Cc1cc(N2CCCC2=O)cc(C)c1S(=O)(=O)NCCOc1ccc(C(C)(C)C)cc1	-3%	7.3µM*	-1%	7.3µM*	3%[56.1 µM]	-7%
COc1ccc(F)cc1-c1cc(C(=O)NCc2cccc(C(F)(F)F)c2)[nH]n1	3%	u	x	u	x	x
COc1ccccc1N1CCN(C(c2cccs2)C(C)NC(=O)c2cccnc2)CC1 (stereo unspecified)	-11%	u	5%	u	1%	-5%
CSCC[C@H](NC(=O)c1ccc(Br)o1)c1nnc2ccccn12	11µM*	u	u	u	1%	-10%
CCOC(=O)c1cnc(-n2nc(C)cc2C)nc1NCCc1ccccc1	-1%	6.5µM*	-13%	5.2µM*	8%	-9%
CCc1ccc(C(O)c2ncc(-c3cccc4ccccc34)[nH]2)cc1 (stereo unspecified)	3%	u	x	16µM*	x	x
O=C(Nc1ccc(S(=O)(=O)N2CCCC2)cc1)c1cnccn1	1%	-20%	6%	u	-1%	-4%
